Data as given in the supplement of paper PMC12819154, “High-throughput peptide-centric local stability assay extends protein–ligand identification to membrane proteins, tissues and bacteria” (Nature Structural & Molecular Biology, 2025).

Assays:
[1] = compound: T1, CN[C@@H]1C[C@H]2O[C@@](C)([C@@H]1OC)n1c3ccccc3c3c4c(c5c6ccccc6n2c5c31)C(=O)NC4 [staurosporine]; experiment: log2 fold change of tryptic peptide abundance, ligand vs vehicle (limited proteolysis) (log2 ratio); higher = more trypsin-susceptible (destabilized); conditions: ligand concentration: 20 uM; sample: mouse liver crude lysate; replicate design: treated separately
[2] = compound: T1, staurosporine; experiment: as above; conditions: ligand concentration: 20 uM; sample: K562 cleared lysate; digestion: 4 min, 22 C (HT-PELSA RT4min, Orbitrap Astral)

UniProt Q3TLP5, sequence (Q3TLP5 whole entry): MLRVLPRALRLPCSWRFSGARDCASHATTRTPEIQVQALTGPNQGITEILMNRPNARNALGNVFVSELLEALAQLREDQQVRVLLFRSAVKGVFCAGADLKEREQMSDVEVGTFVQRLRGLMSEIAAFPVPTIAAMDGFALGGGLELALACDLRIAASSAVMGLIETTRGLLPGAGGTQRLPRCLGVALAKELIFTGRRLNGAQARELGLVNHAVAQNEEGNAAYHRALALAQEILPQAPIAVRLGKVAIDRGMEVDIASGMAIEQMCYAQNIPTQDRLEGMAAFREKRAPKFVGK
UniProt O09110, sequence (O09110 whole entry): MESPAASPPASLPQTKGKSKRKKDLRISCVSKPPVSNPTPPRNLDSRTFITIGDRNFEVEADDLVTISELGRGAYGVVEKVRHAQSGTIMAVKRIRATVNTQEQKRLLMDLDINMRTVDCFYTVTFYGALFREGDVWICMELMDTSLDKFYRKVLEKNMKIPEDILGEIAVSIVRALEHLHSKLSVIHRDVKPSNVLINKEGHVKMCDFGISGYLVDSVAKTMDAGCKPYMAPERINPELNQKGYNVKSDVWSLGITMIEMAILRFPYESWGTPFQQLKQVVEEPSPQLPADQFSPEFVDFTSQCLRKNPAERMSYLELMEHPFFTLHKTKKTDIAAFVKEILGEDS
UniProt O88630, sequence (O88630 whole entry): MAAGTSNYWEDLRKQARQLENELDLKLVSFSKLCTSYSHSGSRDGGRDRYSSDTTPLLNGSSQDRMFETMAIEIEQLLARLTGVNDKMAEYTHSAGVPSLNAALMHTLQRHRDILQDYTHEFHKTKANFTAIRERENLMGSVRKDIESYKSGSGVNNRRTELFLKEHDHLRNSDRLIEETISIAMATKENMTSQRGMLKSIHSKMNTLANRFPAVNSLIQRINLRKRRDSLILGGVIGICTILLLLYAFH
UniProt A2A8Z1, sequence (A2A8Z1 whole entry): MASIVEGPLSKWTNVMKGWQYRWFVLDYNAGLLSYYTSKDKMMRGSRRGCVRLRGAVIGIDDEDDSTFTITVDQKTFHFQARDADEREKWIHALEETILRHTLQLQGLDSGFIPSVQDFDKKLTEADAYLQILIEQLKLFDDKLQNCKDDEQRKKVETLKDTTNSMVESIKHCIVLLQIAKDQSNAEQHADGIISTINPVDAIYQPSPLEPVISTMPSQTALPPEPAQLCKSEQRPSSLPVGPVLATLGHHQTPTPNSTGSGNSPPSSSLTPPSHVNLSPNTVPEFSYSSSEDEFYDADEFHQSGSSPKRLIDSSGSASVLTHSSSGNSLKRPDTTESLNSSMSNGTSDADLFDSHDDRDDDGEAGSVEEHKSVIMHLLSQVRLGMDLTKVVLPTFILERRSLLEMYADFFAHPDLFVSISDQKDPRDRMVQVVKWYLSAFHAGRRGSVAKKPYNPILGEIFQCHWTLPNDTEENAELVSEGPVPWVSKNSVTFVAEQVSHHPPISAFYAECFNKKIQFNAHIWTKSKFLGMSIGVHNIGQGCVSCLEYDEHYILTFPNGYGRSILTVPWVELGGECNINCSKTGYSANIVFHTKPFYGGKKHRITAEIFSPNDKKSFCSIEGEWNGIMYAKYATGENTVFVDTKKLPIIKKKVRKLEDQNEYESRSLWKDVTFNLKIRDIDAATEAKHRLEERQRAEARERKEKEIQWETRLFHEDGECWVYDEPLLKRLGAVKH
UniProt Q99JP0, sequence (Q99JP0 whole entry): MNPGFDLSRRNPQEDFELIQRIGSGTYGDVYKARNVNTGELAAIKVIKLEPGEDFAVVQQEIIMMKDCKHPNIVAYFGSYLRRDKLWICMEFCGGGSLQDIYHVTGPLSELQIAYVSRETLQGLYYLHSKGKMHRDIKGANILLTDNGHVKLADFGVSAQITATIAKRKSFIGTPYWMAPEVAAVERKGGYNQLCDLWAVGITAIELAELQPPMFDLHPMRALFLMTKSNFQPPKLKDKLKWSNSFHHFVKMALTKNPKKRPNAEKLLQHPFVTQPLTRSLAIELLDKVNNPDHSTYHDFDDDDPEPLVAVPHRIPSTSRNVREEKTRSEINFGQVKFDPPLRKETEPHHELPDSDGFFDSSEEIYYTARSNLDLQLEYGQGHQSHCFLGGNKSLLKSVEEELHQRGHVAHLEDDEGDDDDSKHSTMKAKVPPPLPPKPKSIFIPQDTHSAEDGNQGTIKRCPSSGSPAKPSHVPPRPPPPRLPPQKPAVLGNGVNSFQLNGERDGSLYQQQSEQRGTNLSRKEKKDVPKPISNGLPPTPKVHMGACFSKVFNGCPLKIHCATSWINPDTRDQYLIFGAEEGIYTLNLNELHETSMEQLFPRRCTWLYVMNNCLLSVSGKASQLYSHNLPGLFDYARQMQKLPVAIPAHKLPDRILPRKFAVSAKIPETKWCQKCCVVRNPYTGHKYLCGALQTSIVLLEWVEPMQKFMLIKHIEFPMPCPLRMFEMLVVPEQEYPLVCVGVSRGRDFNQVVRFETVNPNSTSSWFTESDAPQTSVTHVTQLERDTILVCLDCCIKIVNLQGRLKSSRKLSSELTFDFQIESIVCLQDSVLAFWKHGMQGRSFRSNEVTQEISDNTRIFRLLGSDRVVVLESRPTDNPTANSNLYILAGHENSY
UniProt Q91W52, sequence (Q91W52 whole entry): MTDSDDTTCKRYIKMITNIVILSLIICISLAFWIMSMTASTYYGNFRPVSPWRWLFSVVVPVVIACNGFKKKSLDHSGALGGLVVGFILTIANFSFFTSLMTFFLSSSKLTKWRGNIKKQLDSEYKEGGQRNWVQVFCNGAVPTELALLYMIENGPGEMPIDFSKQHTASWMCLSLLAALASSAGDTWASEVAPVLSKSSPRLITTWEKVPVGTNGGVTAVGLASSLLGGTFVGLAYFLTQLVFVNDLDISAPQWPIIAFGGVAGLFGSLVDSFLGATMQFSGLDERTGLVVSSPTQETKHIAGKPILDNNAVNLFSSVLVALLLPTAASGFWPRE
UniProt Q6PHR2, sequence (Q6PHR2 whole entry): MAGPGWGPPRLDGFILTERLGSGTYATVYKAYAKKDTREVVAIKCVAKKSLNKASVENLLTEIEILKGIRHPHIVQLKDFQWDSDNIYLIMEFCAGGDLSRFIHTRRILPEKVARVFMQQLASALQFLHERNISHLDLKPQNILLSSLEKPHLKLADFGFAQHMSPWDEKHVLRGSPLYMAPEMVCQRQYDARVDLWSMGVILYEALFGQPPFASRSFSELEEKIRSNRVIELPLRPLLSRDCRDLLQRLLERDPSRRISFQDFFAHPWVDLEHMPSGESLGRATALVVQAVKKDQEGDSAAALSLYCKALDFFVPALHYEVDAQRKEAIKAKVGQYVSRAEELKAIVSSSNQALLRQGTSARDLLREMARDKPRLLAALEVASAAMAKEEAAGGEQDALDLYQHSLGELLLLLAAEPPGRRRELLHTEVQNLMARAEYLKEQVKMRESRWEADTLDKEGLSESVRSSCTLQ
UniProt Q9WTU6, sequence (Q9WTU6 whole entry): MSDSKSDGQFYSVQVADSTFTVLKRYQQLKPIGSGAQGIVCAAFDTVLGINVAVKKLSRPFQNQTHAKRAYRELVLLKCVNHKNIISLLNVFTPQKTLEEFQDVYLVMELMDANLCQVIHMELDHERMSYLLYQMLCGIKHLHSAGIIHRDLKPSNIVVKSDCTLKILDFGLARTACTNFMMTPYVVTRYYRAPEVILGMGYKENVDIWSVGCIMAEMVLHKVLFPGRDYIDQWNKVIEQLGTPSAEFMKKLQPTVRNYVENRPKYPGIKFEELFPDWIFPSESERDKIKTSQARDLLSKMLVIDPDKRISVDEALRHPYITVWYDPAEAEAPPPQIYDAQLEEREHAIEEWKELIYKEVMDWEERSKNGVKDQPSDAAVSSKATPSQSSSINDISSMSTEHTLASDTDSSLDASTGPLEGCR
UniProt Q9QXD1, sequence (Q9QXD1 whole entry): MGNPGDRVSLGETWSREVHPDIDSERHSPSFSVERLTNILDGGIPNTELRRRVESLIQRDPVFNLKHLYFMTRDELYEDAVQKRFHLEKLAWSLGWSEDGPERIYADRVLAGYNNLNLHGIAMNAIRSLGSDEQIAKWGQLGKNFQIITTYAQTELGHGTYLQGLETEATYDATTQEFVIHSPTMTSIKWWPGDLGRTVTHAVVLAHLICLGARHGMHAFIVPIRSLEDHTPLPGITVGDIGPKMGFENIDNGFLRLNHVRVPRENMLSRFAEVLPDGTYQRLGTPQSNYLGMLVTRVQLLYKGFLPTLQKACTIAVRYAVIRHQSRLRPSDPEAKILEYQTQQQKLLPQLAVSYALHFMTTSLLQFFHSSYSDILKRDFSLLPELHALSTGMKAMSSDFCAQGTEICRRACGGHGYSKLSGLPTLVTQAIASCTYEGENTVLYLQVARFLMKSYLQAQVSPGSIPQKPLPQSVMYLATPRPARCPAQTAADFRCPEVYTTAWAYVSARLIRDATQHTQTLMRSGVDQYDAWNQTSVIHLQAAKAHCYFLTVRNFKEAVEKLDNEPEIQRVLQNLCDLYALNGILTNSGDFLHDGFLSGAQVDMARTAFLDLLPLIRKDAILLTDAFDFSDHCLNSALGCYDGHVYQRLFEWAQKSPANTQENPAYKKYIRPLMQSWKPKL
UniProt Q99J95, sequence (Q99J95 whole entry): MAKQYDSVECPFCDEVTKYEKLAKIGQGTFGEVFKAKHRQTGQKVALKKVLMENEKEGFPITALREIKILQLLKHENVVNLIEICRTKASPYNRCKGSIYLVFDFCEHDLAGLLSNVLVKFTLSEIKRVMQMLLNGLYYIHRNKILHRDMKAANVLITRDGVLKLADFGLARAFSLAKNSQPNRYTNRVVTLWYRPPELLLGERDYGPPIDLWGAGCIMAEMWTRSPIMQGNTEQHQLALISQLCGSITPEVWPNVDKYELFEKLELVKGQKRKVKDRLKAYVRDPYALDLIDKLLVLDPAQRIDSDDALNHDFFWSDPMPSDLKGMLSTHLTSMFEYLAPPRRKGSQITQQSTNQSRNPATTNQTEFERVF
UniProt P34928, sequence (P34928 whole entry): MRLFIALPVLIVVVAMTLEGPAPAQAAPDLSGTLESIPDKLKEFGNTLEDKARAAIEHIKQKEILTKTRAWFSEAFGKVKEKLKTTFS

Target	log2 fold change [1]	log2 fold change [2]
UniProt Q3TLP5 (peptide sequence: GLLPGAGGTQR, peptide start residue: 170)	0.658	–
UniProt Q8R123 (peptide sequence: LSMVPSSAR, peptide start residue: 125)	-0.276	–
UniProt Q9UBS0 (peptide sequence: HPFIVELAYAFQTGGK, peptide start residue: 128)	–	-0.89
ULK3 (peptide sequence: VIELPLRPLLSR, peptide start residue: 230) (UniProt Q6PHR2)	–	-1.32
UniProt P97864 (peptide sequence: LFFIQACR, peptide start residue: 180)	-0.485	–
UniProt Q9Z1M4 (peptide sequence: IGPHCFELLSVLGK, peptide start residue: 62)	-0.47	–
UniProt Q04899 (peptide sequence: HANIVTLHDLIHTDR, peptide start residue: 176)	-3.35	–
UniProt Q9CRD0 (peptide sequence: FKKLENSPLGEALR, peptide start residue: 102)	0.663	–
UniProt Q9QZD8 (peptide sequence: MTGMALQVVR, peptide start residue: 43)	0.567	–
UniProt P41216 (peptide sequence: WLLDFASK, peptide start residue: 389)	0.328	–
UniProt Q61136 (peptide sequence: LNDADPDDKFHCLR, peptide start residue: 739)	-1.19	–
UniProt P58044 (peptide sequence: WWDNLNHLSPFVDHEK, peptide start residue: 208)	1.05	–
UniProt Q64028 (peptide sequence: PQIAQMSLYER, peptide start residue: 24)	0.725	–
UniProt Q64133 (peptide sequence: ELGIETYK, peptide start residue: 83)	-0.486	–
UniProt Q9EQ20 (peptide sequence: YQQLIKENLKEIAR, peptide start residue: 108)	-0.315	–
UniProt P24788 (peptide sequence: YLPALQGCR, peptide start residue: 414)	-0.33	–
UniProt Q9WU19 (peptide sequence: LAMALSGCQNVK, peptide start residue: 342)	0.411	–
UniProt Q9QXD1 (peptide sequence: LFEWAQK, peptide start residue: 649)	-0.551	–
UniProt Q91W52 (peptide sequence: LITTWEK, peptide start residue: 203)	0.417	–
UniProt P08226 (peptide sequence: LQAEIFQAR, peptide start residue: 262)	0.428	–
UniProt Q9JI11 (peptide sequence: ATATQLLQHPFVK, peptide start residue: 270)	-3.07	–
UniProt Q5F2E8 (peptide sequence: AGNILLTEPGQVK, peptide start residue: 150)	-2.13	–
UniProt Q5SW19 (peptide sequence: YLELLER, peptide start residue: 517)	-0.493	–

Target	log2 fold change [1]	log2 fold change [2]
UniProt Q9DB30 (peptide sequence: IMEVSAER, peptide start residue: 54)	-3.03	–
UniProt Q62073 (peptide sequence: VNHPNIVK, peptide start residue: 84)	-1.73	–
UniProt Q61036 (peptide sequence: ELLQHPFLK, peptide start residue: 493)	-2.37	–
UniProt P70697 (peptide sequence: FALPYIR, peptide start residue: 232)	0.384	–
UniProt Q91YX5 (peptide sequence: DQQLLVLKK, peptide start residue: 157)	0.642	–
UniProt Q62393 (peptide sequence: GWQDVTATNAYK, peptide start residue: 125)	0.581	–
UniProt Q99J95 (peptide sequence: IGQGTFGEVFK, peptide start residue: 25)	-1	–
UniProt P13516 (peptide sequence: TVPLHLEEDIRPEMK, peptide start residue: 33)	0.245	–
UniProt Q9WVD5 (peptide sequence: TYSQVGFR, peptide start residue: 54)	-1.35	–
UniProt Q8C078 (peptide sequence: DIKPSNLLVGEDGHIK, peptide start residue: 312)	-3.1	–
UniProt E9Q414 (peptide sequence: LPQQIHHYLNASDWER, peptide start residue: 2117)	0.422	–
UniProt Q91YQ1 (peptide sequence: STVGVDFALK, peptide start residue: 38)	0.602	–
UniProt Q91YH5 (peptide sequence: ALASVLLQDHIR, peptide start residue: 45)	0.309	–
UniProt P41241 (peptide sequence: GSLVDYLR, peptide start residue: 272)	-1.06	–
UniProt Q9WTU6 (peptide sequence: MLVIDPDKR, peptide start residue: 301)	-1.15	–
UniProt Q8BPM2 (peptide sequence: LLTHTFVGQPGLSR, peptide start residue: 271)	-1.27	–
UniProt Q9JLB2 (peptide sequence: DRFASAVPHTTR, peptide start residue: 505)	0.704	–
UniProt O09110 (peptide sequence: TFITIGDR, peptide start residue: 48)	-0.503	–
UniProt P31938 (peptide sequence: VSHKPSGLVMAR, peptide start residue: 85)	-0.899	–
UniProt Q9WTK7 (peptide sequence: SMTVVPYLEDLHGR, peptide start residue: 334)	1.41	–
UniProt Q9EPJ9 (peptide sequence: DVTTFFSGK, peptide start residue: 289)	0.513	–
UniProt Q8CAS9 (peptide sequence: NILDYVTK, peptide start residue: 221)	0.389	–
UniProt Q8VCH6 (peptide sequence: LTQGETLR, peptide start residue: 368)	0.499	–

Target	log2 fold change [1]	log2 fold change [2]
UniProt Q9CXI0 (peptide sequence: NVTHIDQALQEAHR, peptide start residue: 221)	-0.267	–
UniProt A2A8Z1 (peptide sequence: VVLPTFILERR, peptide start residue: 391)	0.538	–
UniProt Q9JHU3 (peptide sequence: HVETGEIVALKK, peptide start residue: 23)	-2.31	–
UniProt Q9DC28 (peptide sequence: FDDKPDYSYLR, peptide start residue: 260)	-0.751	–
UniProt P34928 (peptide sequence: AWFSEAFGK, peptide start residue: 70)	0.496	–
UniProt Q9DB41 (peptide sequence: GAAVNLTLVTPEK, peptide start residue: 68)	0.677	–
UniProt Q76M72 (peptide sequence: WLIVTNKPQK, peptide start residue: 285)	-2.63	–
UniProt Q8C4X2 (peptide sequence: DVKPENFLIGRPGNK, peptide start residue: 162)	-1.22	–
UniProt Q2NL51 (peptide sequence: LCDFGSAK, peptide start residue: 198)	-4.01	–
UniProt O55137 (peptide sequence: GLAPEQPVTLR, peptide start residue: 25)	-0.292	–
UniProt P70349 (peptide sequence: IIFEDDR, peptide start residue: 31)	-0.309	–
UniProt Q920L1 (peptide sequence: VAPLVQSLCAK, peptide start residue: 402)	0.439	–
UniProt P35980 (peptide sequence: TNSTFNQVVLK, peptide start residue: 39)	0.658	–
UniProt O88630 (peptide sequence: MNTLANRFPAVNSLIQR, peptide start residue: 205)	0.676	–
UniProt Q9D6M3 (peptide sequence: LAANDFFR, peptide start residue: 84)	0.616	–
UniProt Q99JP0 (peptide sequence: NVNTGELAAIK, peptide start residue: 35)	-1.82	–
UniProt P70268 (peptide sequence: EGMGYGDR, peptide start residue: 805)	-3.03	–
UniProt Q3U214 (peptide sequence: YFLEMQDKLER, peptide start residue: 260)	0.698	–
UniProt P62717 (peptide sequence: AHSIQIMK, peptide start residue: 121)	0.267	–
UniProt P97742 (peptide sequence: IWMAMVK, peptide start residue: 149)	0.562	–
UniProt Q8VCC2 (peptide sequence: LAELFTNQR, peptide start residue: 97)	-0.315	–
UniProt P31324 (peptide sequence: LKVVDVIGTK, peptide start residue: 284)	1.51	–
